Assay results as given in PubChem BioAssay (NCI).
About 83,000 compounds went through this panel and 20% of them were active in at least one assay; those are over-represented in the sample as a whole.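 Plates (96-well) were seeded with cells, treated with compound at one concentration, and incubated for 48 hours before percent growth was determined.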 Unmarked numbers belong to inactive results. Active and inactive are the calls of the source. Rule for the calls: active = growth percent below 10; inactive = the rest.

Columns and labels:
Assay in all cases: NCI-60 one-dose screen, 48 h (100 = growth as untreated, 0 = no growth, -100 = all killed)
Settings in all cases: 10 µM unless noted
HCT-15 colon = system: HCT-15 colon
HT29 colon = system: HT29 colon
SNB-75 CNS = system: SNB-75 CNS
SNB-19 CNS = system: SNB-19 CNS
U251 CNS = system: U251 CNS
PC-3 prostate = system: PC-3 prostate
SK-MEL-5 melanoma = system: SK-MEL-5 melanoma
UACC-62 melanoma = system: UACC-62 melanoma
LOX IMVI melanoma = system: LOX IMVI melanoma
SK-MEL-28 melanoma = system: SK-MEL-28 melanoma

CCSc1ccc(C2C(Br)C(=O)N2c2cc(OC)c(OC)c(OC)c2)cc1 (stereo not given)
growth (HCT-15 colon): 15.2%
growth (HT29 colon): 2.99% (active)
growth (SNB-75 CNS): 51.1%
growth (SNB-19 CNS): 33.4%
growth (U251 CNS): 12.1%
growth (PC-3 prostate): 20%
growth (SK-MEL-5 melanoma): -11.3% (active)
growth (UACC-62 melanoma): 29.6%
growth (LOX IMVI melanoma): 25.7%

CC(=O)OCC1SC(OC(C)=O)C(NC(=O)/C=C/CCl)C(OC(C)=O)C1OC(C)=O (stereo not given)
growth (HCT-15 colon): 100%
growth (HT29 colon): 102%
growth (SNB-75 CNS): 93.8%
growth (SNB-19 CNS): 111%
growth (U251 CNS): 90.6%
growth (PC-3 prostate): 86.8%
growth (SK-MEL-5 melanoma): 87.7%
growth (UACC-62 melanoma): 98%
growth (LOX IMVI melanoma): 93.4%

O=c1[nH]c2ccccc2cc1-c1nc2ccc(Cl)cc2[nH]1
growth (HCT-15 colon): 23.5%
growth (HT29 colon): 53.1%
growth (SNB-75 CNS): 45.1%
growth (SNB-19 CNS): 75.5%
growth (U251 CNS): 49.5%
growth (PC-3 prostate): 26%
growth (SK-MEL-5 melanoma): 42.5%
growth (UACC-62 melanoma): 43%
growth (LOX IMVI melanoma): 42.4%

COc1cc(/C=C/C(=O)/C=C/c2cc3ccc(Cl)cc3[nH]c2=O)ccc1O
growth (HCT-15 colon): 52.4%
growth (HT29 colon): 5.63% (active)
growth (SNB-75 CNS): 74.4%
growth (SNB-19 CNS): 76.5%
growth (U251 CNS): 19.6%
growth (PC-3 prostate): 56.2%
growth (SK-MEL-5 melanoma): 60.8%
growth (UACC-62 melanoma): 53.1%
growth (LOX IMVI melanoma): 19.8%

C=C1C(=O)O[C@H]2[C@H]1CC/C(COC(=O)NCc1nc3ccccc3[nH]1)=C\CC[C@@]1(C)O[C@@H]21
growth (HCT-15 colon): 103%
growth (HT29 colon): 63.8%
growth (SNB-75 CNS): 91.9%
growth (SNB-19 CNS): 98.6%
growth (U251 CNS): 92.9%
growth (PC-3 prostate): 85.6%
growth (SK-MEL-5 melanoma): 97%
growth (UACC-62 melanoma): 80%
growth (LOX IMVI melanoma): 75.9%

COC(=O)c1cncc(C(=O)Nc2ccc(-n3cnc4ccccc43)cc2)c1
growth (HCT-15 colon): 100%
growth (HT29 colon): 96.5%
growth (SNB-75 CNS): 117%
growth (SNB-19 CNS): 99.1%
growth (U251 CNS): 91.4%
growth (PC-3 prostate): 92.1%
growth (SK-MEL-5 melanoma): 93.9%
growth (UACC-62 melanoma): 93.4%
growth (LOX IMVI melanoma): 96.4%

O=C1Nc2ccc(Br)cc2/C1=N\N=C/c1cn(Cc2ccccc2)c2ccccc12
growth (HCT-15 colon): 103%
growth (HT29 colon): 91%
growth (SNB-75 CNS): 84.7%
growth (SNB-19 CNS): 98%
growth (U251 CNS): 94.6%
growth (PC-3 prostate): 75.1%
growth (SK-MEL-5 melanoma): 97.2%
growth (UACC-62 melanoma): 79.4%
growth (LOX IMVI melanoma): 98.1%

N#Cc1nc(-c2ccccc2)oc1S(=O)(=O)NCC(c1ccc(Cl)cc1)N1CCCCC1 (stereo not given)
growth (HCT-15 colon): 35.3%
growth (HT29 colon): 25.1%
growth (SNB-75 CNS): 94%
growth (SNB-19 CNS): 88.1%
growth (U251 CNS): 74.1%
growth (PC-3 prostate): 78.9%
growth (SK-MEL-5 melanoma): 73.8%
growth (UACC-62 melanoma): 80.2%
growth (LOX IMVI melanoma): 21.9%

CO[C@@]12C=C[C@@]34CCC(=O)N3c3ccccc3[C@@H](O1)C4C2
growth (HCT-15 colon): 104%
growth (HT29 colon): 101%
growth (SNB-75 CNS): 90.5%
growth (SNB-19 CNS): 99.1%
growth (U251 CNS): 99.7%
growth (PC-3 prostate): 100%
growth (SK-MEL-5 melanoma): 104%
growth (UACC-62 melanoma): 94.5%
growth (LOX IMVI melanoma): 96.9%

COc1cc(NC(=O)c2cc(O)c(C/C=C(\C)CCC=C(C)C)c(O)c2)cc2c1O[C@]1(C)CC[C@@H](O)C(C)(C)[C@H]1C2
growth (HCT-15 colon): 10.4%
growth (HT29 colon): 2.06% (active)
growth (SNB-75 CNS): 0.372% (active)
growth (SNB-19 CNS): 8.74% (active)
growth (U251 CNS): 0.579% (active)
growth (PC-3 prostate): 13.1%
growth (SK-MEL-5 melanoma): -68.2% (active)
growth (UACC-62 melanoma): -4.89% (active)
growth (LOX IMVI melanoma): -65.8% (active)

COc1ccc(C(=O)c2cc(OC)c(OC)c(OC)c2)cc1OC(=O)C(Cl)(Cl)Cl
growth (HCT-15 colon): 8.84% (active)
growth (HT29 colon): 13.4%
growth (SNB-75 CNS): 58%
growth (SNB-19 CNS): 23.5%
growth (U251 CNS): 5.44% (active)
growth (PC-3 prostate): 10.2%
growth (SK-MEL-5 melanoma): -24.1% (active)
growth (UACC-62 melanoma): 39.8%
growth (LOX IMVI melanoma): 15.1%
growth (SK-MEL-28 melanoma): 51.6%

O=CN1N=C(c2ccc3c(c2)OCO3)CC1c1cccc(Nc2ccnc3cc(C(F)(F)F)ccc23)c1 (stereo not given)
growth (HCT-15 colon): 70.9%
growth (HT29 colon): 73.4%
growth (SNB-75 CNS): 89%
growth (SNB-19 CNS): 89.8%
growth (U251 CNS): 88.7%
growth (PC-3 prostate): 56.8%
growth (SK-MEL-5 melanoma): 50.7%
growth (UACC-62 melanoma): 55.2%
growth (LOX IMVI melanoma): 76%
growth (SK-MEL-28 melanoma): 100%

Cc1nn(-c2ccc(-c3ccc(OC(F)(F)F)cc3)cc2)c2nc(-c3ccccc3)nc(N)c12
growth (HCT-15 colon): 95.6%
growth (HT29 colon): 90.2%
growth (SNB-75 CNS): 95%
growth (SNB-19 CNS): 90.7%
growth (U251 CNS): 85.5%
growth (PC-3 prostate): 93.2%
growth (SK-MEL-5 melanoma): 100%
growth (UACC-62 melanoma): 99.9%
growth (LOX IMVI melanoma): 93.8%
growth (SK-MEL-28 melanoma): 115%

CN(C)[C@@H]1C(=O)C(C(N)=O)=C(O)[C@@]2(O)C(=O)C3=C(O)c4c(O)cc(CN5CCc6ccccc6C5)c(Cl)c4C[C@H]3C[C@@H]12
growth (HCT-15 colon): -75.1% (active)
growth (HT29 colon): -84.6% (active)
growth (SNB-75 CNS): -79.1% (active)
growth (SNB-19 CNS): -82.2% (active)
growth (U251 CNS): -95.7% (active)
growth (PC-3 prostate): -85.5% (active)
growth (SK-MEL-5 melanoma): -94.2% (active)
growth (UACC-62 melanoma): -89.5% (active)
growth (LOX IMVI melanoma): -87.2% (active)
growth (SK-MEL-28 melanoma): -86.6% (active)
